Results taken from the supplement of paper PMC10849652.
The full data set covers some 7,900 targets. This sample favours those with a hit. About 0.6% of all pairs of compound and target were hits.

compound: COc1cc(C(=O)O)ccc1NC(=O)[C@@H]1N[C@@H](CC(C)(C)C)[C@](C#N)(c2ccc(Cl)cc2F)[C@H]1c1cccc(Cl)c1F [idasanutlin]; experiment: log2 fold change, soluble protein after heating vs DMSO (PISA); higher = thermal stabilisation; K562 cells, 10 uM, 30 min; active = over 0.2 and 3.5 SD of the protein, either way, in both replicates (recomputed)
Method in brief: (§1)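 K562 cells at 2×10^6 cells/mL were treated with 10 μM compound for 30 min. Aliquots were heated for 3 min across 48°C-58°C, pooled, and extracted in PBS with 0.5% NP-40 at 4°C; soluble protein was the supernatant after 21,000xg for 90 min. Soluble protein was quantified by TMTpro 16plex LC-MS/MS with channel sums equalised, and reported as log2 fold change in thermal stability against DMSO controls, with values from duplicates.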

Chain of UniProt Q96G46 (Q96G46 whole entry, looked up): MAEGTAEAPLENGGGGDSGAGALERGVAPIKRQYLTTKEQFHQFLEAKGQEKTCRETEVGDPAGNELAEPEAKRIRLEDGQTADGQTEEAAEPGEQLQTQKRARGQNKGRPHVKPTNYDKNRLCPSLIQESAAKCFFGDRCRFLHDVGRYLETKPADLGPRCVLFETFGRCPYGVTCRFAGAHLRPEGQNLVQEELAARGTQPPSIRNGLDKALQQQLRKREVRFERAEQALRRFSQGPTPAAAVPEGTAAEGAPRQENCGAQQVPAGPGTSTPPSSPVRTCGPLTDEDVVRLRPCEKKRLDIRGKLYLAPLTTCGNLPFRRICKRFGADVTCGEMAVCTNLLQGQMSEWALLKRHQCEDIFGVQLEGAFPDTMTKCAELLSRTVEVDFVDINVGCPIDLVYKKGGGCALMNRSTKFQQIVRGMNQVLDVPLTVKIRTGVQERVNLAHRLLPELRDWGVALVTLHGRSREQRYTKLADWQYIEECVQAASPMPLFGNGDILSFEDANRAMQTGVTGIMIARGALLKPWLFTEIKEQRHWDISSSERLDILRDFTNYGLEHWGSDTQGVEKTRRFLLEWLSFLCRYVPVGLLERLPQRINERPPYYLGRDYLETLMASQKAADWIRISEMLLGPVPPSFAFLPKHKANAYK
Chain of UniProt Q9C073 (Q9C073 whole entry, looked up): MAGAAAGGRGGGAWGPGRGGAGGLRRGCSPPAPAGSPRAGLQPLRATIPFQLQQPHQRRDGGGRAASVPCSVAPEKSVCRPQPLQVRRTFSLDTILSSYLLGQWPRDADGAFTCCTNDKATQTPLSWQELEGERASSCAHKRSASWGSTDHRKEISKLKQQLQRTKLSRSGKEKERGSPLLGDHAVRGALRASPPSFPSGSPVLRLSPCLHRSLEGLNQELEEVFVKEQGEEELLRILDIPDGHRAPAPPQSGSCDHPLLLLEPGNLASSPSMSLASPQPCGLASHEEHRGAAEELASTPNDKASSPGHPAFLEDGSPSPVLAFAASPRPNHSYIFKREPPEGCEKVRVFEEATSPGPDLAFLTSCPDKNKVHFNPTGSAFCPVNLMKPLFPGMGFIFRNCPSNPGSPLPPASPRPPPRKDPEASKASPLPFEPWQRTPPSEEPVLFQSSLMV
Chain of UniProt P17844 (P17844 whole entry, looked up): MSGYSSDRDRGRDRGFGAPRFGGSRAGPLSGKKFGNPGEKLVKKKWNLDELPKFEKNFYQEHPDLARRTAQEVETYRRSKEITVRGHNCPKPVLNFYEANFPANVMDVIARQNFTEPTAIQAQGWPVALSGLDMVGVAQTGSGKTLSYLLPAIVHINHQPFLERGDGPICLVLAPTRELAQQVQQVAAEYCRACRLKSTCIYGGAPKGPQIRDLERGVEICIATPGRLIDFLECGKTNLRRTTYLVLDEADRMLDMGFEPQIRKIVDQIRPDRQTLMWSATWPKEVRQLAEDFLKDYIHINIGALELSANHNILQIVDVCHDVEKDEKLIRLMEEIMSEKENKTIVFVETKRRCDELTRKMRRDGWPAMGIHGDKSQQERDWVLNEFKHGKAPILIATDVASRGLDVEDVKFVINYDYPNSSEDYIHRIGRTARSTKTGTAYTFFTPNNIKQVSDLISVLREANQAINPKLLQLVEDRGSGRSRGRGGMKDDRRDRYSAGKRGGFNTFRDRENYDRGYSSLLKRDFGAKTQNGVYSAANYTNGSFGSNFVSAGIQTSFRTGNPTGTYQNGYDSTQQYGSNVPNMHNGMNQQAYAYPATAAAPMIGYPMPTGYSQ
Chain of UniProt Q8N128 (Q8N128 whole entry, looked up): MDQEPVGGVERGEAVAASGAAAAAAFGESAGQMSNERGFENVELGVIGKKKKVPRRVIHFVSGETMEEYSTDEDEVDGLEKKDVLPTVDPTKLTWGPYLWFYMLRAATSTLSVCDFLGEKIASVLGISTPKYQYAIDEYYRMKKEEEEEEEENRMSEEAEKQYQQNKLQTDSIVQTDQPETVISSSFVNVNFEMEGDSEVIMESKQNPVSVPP
Chain of UniProt Q96CS3 (Q96CS3 whole entry, looked up): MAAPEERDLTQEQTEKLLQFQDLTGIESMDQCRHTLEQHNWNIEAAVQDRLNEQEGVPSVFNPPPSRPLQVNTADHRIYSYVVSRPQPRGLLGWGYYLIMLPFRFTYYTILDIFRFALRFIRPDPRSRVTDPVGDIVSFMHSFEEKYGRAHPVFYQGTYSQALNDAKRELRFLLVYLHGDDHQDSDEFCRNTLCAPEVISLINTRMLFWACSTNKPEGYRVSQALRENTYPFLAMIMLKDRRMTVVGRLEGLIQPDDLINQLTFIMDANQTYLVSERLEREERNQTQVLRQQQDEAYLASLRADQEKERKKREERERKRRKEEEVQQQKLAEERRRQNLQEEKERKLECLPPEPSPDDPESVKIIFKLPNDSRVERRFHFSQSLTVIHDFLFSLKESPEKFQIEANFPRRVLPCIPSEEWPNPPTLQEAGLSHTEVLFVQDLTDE
Chain of UniProt Q13409 (Q13409 whole entry, looked up): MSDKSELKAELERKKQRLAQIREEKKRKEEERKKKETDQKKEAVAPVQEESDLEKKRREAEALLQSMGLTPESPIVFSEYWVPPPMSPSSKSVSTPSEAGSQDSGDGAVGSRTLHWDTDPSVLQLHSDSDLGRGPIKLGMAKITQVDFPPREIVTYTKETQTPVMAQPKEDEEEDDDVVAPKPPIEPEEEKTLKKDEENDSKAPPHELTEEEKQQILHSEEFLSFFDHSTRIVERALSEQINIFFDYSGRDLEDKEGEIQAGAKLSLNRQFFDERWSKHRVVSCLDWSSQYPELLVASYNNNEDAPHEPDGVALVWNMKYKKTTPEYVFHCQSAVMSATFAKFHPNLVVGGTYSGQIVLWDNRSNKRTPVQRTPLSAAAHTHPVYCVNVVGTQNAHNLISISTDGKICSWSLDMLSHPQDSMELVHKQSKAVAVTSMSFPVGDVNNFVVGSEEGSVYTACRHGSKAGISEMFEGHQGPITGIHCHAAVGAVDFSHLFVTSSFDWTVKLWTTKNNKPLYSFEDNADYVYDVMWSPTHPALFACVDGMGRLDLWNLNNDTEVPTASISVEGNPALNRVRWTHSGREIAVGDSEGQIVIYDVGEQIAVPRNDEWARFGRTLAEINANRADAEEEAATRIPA
Chain of UniProt Q01780 (Q01780 whole entry, looked up): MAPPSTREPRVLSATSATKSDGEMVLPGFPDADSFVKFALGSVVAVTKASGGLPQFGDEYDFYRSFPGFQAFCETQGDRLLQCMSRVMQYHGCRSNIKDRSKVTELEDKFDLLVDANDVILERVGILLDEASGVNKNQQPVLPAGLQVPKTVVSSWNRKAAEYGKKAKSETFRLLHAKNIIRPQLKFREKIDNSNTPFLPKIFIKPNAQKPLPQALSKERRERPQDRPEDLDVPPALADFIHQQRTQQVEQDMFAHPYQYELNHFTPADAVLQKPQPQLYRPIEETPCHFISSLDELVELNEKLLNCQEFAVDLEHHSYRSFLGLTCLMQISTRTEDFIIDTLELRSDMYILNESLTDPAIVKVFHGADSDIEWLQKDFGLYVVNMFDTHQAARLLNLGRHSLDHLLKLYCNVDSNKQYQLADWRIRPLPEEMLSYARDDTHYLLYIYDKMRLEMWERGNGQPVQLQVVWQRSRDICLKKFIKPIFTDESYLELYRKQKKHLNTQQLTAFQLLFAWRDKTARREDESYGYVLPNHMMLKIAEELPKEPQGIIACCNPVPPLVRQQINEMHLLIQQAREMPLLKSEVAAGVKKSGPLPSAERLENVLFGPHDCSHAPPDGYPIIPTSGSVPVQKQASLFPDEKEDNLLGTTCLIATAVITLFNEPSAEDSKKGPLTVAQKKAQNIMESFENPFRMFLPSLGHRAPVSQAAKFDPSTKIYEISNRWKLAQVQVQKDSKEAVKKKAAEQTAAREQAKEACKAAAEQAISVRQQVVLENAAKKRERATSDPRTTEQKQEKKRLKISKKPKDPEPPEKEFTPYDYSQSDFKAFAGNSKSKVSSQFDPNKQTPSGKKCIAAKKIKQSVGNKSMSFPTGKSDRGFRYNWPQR
Chain of UniProt P68104 (P68104 whole entry, looked up): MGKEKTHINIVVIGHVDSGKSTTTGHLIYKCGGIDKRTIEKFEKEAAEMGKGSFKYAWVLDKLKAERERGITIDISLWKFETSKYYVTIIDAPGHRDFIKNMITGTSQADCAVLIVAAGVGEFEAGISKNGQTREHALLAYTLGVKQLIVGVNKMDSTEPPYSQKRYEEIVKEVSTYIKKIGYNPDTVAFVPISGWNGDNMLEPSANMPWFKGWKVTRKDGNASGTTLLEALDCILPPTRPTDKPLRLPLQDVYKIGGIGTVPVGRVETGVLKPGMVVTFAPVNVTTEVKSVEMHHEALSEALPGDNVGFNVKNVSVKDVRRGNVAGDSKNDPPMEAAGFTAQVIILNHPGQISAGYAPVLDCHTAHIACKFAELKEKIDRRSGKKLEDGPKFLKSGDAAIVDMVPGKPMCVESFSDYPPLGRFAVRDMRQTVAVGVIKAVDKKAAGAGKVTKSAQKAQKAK
Chain of UniProt Q9BPY3 (Q9BPY3 whole entry, looked up): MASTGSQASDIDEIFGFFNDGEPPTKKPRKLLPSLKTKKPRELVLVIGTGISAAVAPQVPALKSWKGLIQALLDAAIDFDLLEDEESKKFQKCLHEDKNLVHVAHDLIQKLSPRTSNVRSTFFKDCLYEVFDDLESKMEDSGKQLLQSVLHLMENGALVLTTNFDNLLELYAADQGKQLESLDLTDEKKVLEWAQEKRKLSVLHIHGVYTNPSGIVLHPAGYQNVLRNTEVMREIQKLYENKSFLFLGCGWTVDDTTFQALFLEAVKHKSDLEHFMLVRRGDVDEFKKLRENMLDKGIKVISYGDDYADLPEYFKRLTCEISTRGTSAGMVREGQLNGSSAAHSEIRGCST
Chain of UniProt O60573 (O60573 whole entry, looked up): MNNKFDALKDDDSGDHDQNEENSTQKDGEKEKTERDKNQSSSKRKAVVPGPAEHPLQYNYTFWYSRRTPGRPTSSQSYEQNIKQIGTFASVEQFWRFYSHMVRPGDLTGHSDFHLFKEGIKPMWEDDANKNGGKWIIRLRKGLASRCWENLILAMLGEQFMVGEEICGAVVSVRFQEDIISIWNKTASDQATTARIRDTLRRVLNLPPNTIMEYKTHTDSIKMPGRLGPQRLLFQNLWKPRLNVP

log2 fold change, inactive:
DYNC1I2 isoform 2 (UniProt Q13409) 0.201
EZH2 isoform 2 (UniProt Q15910) 0.073
EHBP1L1 (UniProt Q8N3D4) -0.021
DDX5 (UniProt P17844) 0.024
FAM177A1 isoform 2 (UniProt Q8N128) -0.02
EXOC4 (UniProt Q96A65) -0.052
E2F4 (UniProt Q16254) 0.006
DSN1 (UniProt Q9H410) -0.013
CWF19L2 (UniProt Q2TBE0) 0.124
DDOST (UniProt P39656) 0.013
DUS3L (UniProt Q96G46) 0.011
EFL1 (UniProt Q7Z2Z2) -0.071
EEF1A1 (UniProt P68104) -0.086
FAM207A (UniProt Q9NSI2) 0.009
DPP8 (UniProt Q6V1X1) -0.112
DDX27 (UniProt Q96GQ7) 0.246
DBT (UniProt P11182) 0.015
FAM241A (UniProt Q8N8J7) 0.018
CYB561A3 isoform 2 (UniProt Q8NBI2) -0.066
FAM193B (UniProt Q96PV7) 0.311
FAM117A (UniProt Q9C073) 0.076
EHD2 (UniProt Q9NZN4) -0.025
DAXX (UniProt Q9UER7) -0.067
DHRS13 (UniProt Q6UX07) 0.057
CTNNB1 (UniProt P35222) -0.056
DOCK8 (UniProt Q8NF50) 0.217
EIF4G3 isoform 3 (UniProt O43432) 0
DCP2 (UniProt Q8IU60) 0.167
EIF2AK1 (UniProt Q9BQI3) -0.035
FAF2 (UniProt Q96CS3) 0.007
ELF1 (UniProt P32519) 0.089
EXOSC10 (UniProt Q01780) 0.01
FAM118B (UniProt Q9BPY3) -0.034
ELAC1 (UniProt Q9H777) 0.122
EIF4E2 (UniProt O60573) 0.024

compound: COc1cc(Nc2ncc3c(n2)-c2ccc(Cl)cc2C(c2c(F)cccc2OC)=NC3)ccc1C(=O)O [alisertib]; experiment: as above
Method in brief: as §1

log2 fold change, inactive:
DYNC1I2 isoform 2 (UniProt Q13409) 0.066
EZH2 isoform 2 (UniProt Q15910) -0.209
EHBP1L1 (UniProt Q8N3D4) -0.098
DDX5 (UniProt P17844) 0.006
FAM177A1 isoform 2 (UniProt Q8N128) 0.013
EXOC4 (UniProt Q96A65) -0.002
E2F4 (UniProt Q16254) -0.056
DNAH10 (UniProt Q8IVF4) -0.042
DSN1 (UniProt Q9H410) 0.018
DNM2 isoform 4 (UniProt P50570) 0.316
DDOST (UniProt P39656) -0.065
DUS3L (UniProt Q96G46) -0.071
EFL1 (UniProt Q7Z2Z2) -0.013
EEF1A1 (UniProt P68104) -0.347
FAM207A (UniProt Q9NSI2) 0.238
DPP8 (UniProt Q6V1X1) -0.01
DDX27 (UniProt Q96GQ7) 0.415
DBT (UniProt P11182) 0.003
FAM241A (UniProt Q8N8J7) -0.038
CYB561A3 isoform 2 (UniProt Q8NBI2) 0.041
FAM117A (UniProt Q9C073) 0
EHD2 (UniProt Q9NZN4) -0.02
DHRS13 (UniProt Q6UX07) -0.011
CTNNB1 (UniProt P35222) -0.084
DOCK8 (UniProt Q8NF50) -0.029
EIF4G3 isoform 3 (UniProt O43432) -0.003
EIF2AK1 (UniProt Q9BQI3) 0.032
FAF2 (UniProt Q96CS3) 0.004
DNAJC24 (UniProt Q6P3W2) 0.045
EXOSC10 (UniProt Q01780) -0.002
DNAH5 (UniProt Q8TE73) 0.011
FAM118B (UniProt Q9BPY3) -0.049
EIF4E2 (UniProt O60573) 0.059
